High-throughput results (PubChem)
Compounds with a hit are over-represented: about 1.4% of the library has one in this group of screens.
AID504770 – growth inhibition of E. coli YBA685, primary screen, V. cholerae RctB inhibitors; z-score (concentration not given with the values); AID 504770, 2011; E. coli YBA685 rctB-dependent plasmid, OD600 growth, 3 h; stronger effect = lower value; 0.27% of 130,000 active; in the data active = z-score below about -2, passing the limit was not always enough
Mtb MenB inh – M. tuberculosis MenB inhibitors, primary screen, biochemical, absorbance | 1,4-dihydroxy-2-naphthoyl-CoA synthase (Mycobacterium tuberculosis (strain ATCC 25618 / … | MenB enzyme assay, absorbance read-out | inhibition, % (concentration not given with the values) | 0.43% of 100,000 active | AID 540299, 2011; in the data active = inhibition above about 21%, passing the limit was not always enough
MbtI inh – MbtI salicylate synthase inhibitors, primary screen, biochemical, fluorescence intensity; P9WFX0; purified MbtI enzyme, fluorescence intensity read-out; inhibition, % (test concentration not listed); 0.89% of 100,000 active; in the data active = inhibition mostly above about 56%, no sharp cut-off; inactive = mostly below about 77%
Target sequence (P9WFX0 whole entry, looked up): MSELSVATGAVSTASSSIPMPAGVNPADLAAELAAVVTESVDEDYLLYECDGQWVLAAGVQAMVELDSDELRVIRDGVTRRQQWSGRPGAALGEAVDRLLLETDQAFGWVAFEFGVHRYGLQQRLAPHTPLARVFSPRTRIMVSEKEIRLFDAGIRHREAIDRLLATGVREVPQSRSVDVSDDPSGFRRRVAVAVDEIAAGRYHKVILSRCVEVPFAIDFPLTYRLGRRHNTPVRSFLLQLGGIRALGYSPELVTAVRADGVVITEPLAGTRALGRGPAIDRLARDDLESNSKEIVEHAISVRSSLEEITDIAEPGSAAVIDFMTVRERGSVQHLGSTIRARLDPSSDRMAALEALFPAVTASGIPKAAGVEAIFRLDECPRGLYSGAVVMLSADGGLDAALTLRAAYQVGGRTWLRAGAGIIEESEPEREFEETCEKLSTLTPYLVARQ
PV pol inh – poliovirus RdRp elongation inhibitors, primary screen, biochemical, fluorescence polarization, total intensity. Genome polyprotein (Poliovirus type 1 (strain Mahoney)), P03300. poliovirus polymerase elongation; stronger effect = lower value. AID 588519, 2011. 0.66% of 150,000 active. % elongation, % (compound at 16.7 µg/mL); in the data active = % elongation below about 90%
Hits are given with their value; . = inactive; / = no result given.

SMILES | AID504770 | Mtb MenB inh | MbtI inh | PV pol inh
COc1ccc(OC)c(-c2nnc3n(Cc4ccc(C)cc4)c(=O)c4ccccc4n23)c1 | / | / | / | 64
C=CCN1C(=O)/C(=C/c2ccco2)C(=O)NC1=S | . | . | 86 | .
CNC(=O)c1c(C)nc(SCC(=O)OCC(=O)Nc2ccc(C)c(C)c2)c(C#N)c1-c1ccco1 | . | . | . | .
c1cncc(CNCCN2CCOCC2)c1 | . | 65.4 | . | .
CCOC(=O)c1sc(SCC(=O)c2ccc(Cl)cc2Cl)nc1C | . | . | . | 86.0
Cc1ccc(N2Cc3cc(C)c(C)cc3C2)cc1 | . | . | . | .
On1ccccc1=S | -5.3 | . | 92 | .
CCN1CCN(CCC(=O)Nc2ccc(-c3ccccc3)cc2)CC1 | . | / | . | .
CC(NCCC(=O)O)c1ccccc1 (configuration not stated) | . | 34 | . | .
CC1=CC(C)(C)N=C(Nc2nc(C)c3cc(C)cc(C)c3n2)N1 | . | . | / | 76
O=C(CN1CCC(O)(c2ccccc2)CC1)NC1CCCCC1 | . | . | . | .
CCC(CC)NC(=O)COc1ccc(Cl)cc1Cl | . | / | . | .
CCO/C=C1\C(=O)N(C)C(=O)c2ccccc21 | . | / | . | 10
c1nncn1/N=C1/CCCc2nonc21 | . | . | 84.0 | .
CCOc1cccc(/C=N/n2c(-c3ccc(Cl)cc3)n[nH]c2=S)c1O | . | . | 79 | 85
O=S(=O)(c1cccc(-c2nn3c(-c4ccncc4)nnc3s2)c1)N1CCCCC1 | . | . | . | 85
O=C1c2ccccc2C(=O)N1CCSC1=Nc2ccccc2C2CC=NN12 (configuration not stated) | . | 34 | . | .
CCC1Sc2ccccc2N(CC(=O)N(C(C)C)C(C)C)C1=O (configuration not stated) | . | . | . | .
CCOc1nc(NCc2ccco2)nc(N2CC3CC(C2)c2cccc(=O)n2C3)n1 (configuration not stated) | . | 39 | . | .
CCc1ccc(S(=O)(=O)c2nnn3c2nc(NCc2ccccc2)c2cc(Cl)ccc23)cc1 | / | / | / | .
N#CC(C#N)=Cc1cc2c(cc1Br)OCO2 | . | . | . | 70
Cc1ccc2c(c1)n([O-])c1c([n+]2=O)CCCC1 | . | . | . | .
S=C(c1ccc(Br)cc1)N1CCCC1 | . | . | / | .
Cn1c(CSc2cc(C(F)(F)F)nc3ccccc23)n[nH]c1=S | . | . | 65 | .
CC1SC(=S)NN1c1ccccc1 (configuration not stated) | . | / | 88.0 | .
SMILES | AID504770 | Mtb MenB inh | MbtI inh | PV pol inh
NC(=S)N/N=C/c1ccc(N2CCOCC2)s1 | . | . | 89 | .
Cc1ccccc1OCC(=O)Nc1nn2c(C)nnc2s1 | . | . | . | .
CN1C(=O)/C(=C\c2ccc(C(=O)O)cc2)c2cc(Br)ccc21 | . | / | . | .
CS(=O)(=O)CS(=O)(=O)NNc1ncc(C(F)(F)F)cc1Cl | . | . | 57 | .
CC(C)=C(NC(=O)c1ccccc1)C(=O)NN=C1CCN(Cc2ccccc2)CC1 | . | . | . | .
O=C(OC1CCc2ccccc2C1=O)c1ccc(O)cc1 (configuration not stated) | . | . | . | .
Cc1cccc(-c2nnc(C3CCNCC3)o2)c1 | . | . | 78 | .
COc1cc(C(=O)N2CCn3c(C)ccc3C2C)cc(OC)c1OC (configuration not stated) | . | . | . | .
CCc1cccc(NC(=O)c2ccc(CN3C(=O)C(C)=C(c4ccc(OC)cc4)S3(=O)=O)cc2)c1 | / | / | / | 8.0
S=C(SCc1ncon1)N1CCOCC1 | . | . | 92.2 | .
O=C(c1cccnc1Nc1ccccc1F)N1CCCCC1 | . | 38.8 | . | .
CC1(C)CC(=O)C(C2(O)C(=O)NC(=O)NC2=O)=C(O)C1 | . | . | . | 56
Cc1ccc2oc3oc(=O)cc(C)c3c2c1 | . | . | . | .
CCOC(=O)CSc1sc(C(=O)OCC)c(N)c1C(=O)N1CCOCC1 | . | . | . | .
O=C(O)CNC(=O)COc1ccccc1 | . | . | . | .
Cc1cc(C)c2c(N)c(C(=O)N3CCC(Cc4ccccc4)CC3)sc2n1 | . | / | . | .
CCOC(=O)c1c(NC(=O)c2cc(-c3ccc(Br)cc3)on2)sc(C)c1C | / | / | / | 89
Cc1cccc(NC(=O)c2c(NC(=O)c3ccccc3)sc3c2CCCC3)c1 | / | / | / | 75
CO[C@@H]1[C@@H](OC(N)=O)[C@@H](O)[C@H](Oc2ccc3c(O)c(NC(=O)c4ccc(O)c(CC=C(C)C)c4)c(=O)oc3c2C)OC1(C)C | . | . | . | .
CCc1cc(Br)ccc1NC(C)=O | -2.7 | / | / | /
Cc1csc(Nc2ccc(Cl)cc2)n1 | . | . | 62.5 | .
COc1ccc(C(=O)Nc2nccs2)cc1OC | . | . | . | .
CN(Cc1ccccc1F)C(=O)c1ccccc1S(C)(=O)=O | . | . | . | .
COc1ccc(-n2nc3c(N4CCCC(C(=O)NCc5ccc(C)cc5)C4)nnc(C)c3c2C)cc1 (configuration not stated) | / | / | / | 89
O=S(=O)(NC1=NCCS1)c1ccc(N=NN2CCCCC2)cc1 | . | . | . | .
SMILES | AID504770 | Mtb MenB inh | MbtI inh | PV pol inh
COc1ccc(N2CCN(/C=C3\C(=O)N(c4ccc(C)cc4)C(=O)c4ccccc43)CC2)cc1 | . | . | . | .
O=c1c(-c2ccc(I)cc2)[n+]([O-])c2ccccc2n1O | . | . | . | .
COC(=O)c1c(-c2cccs2)csc1NC(=O)c1ccc(C(C)(C)C)cc1 | / | / | / | 77.0
O=C(Oc1ccccc1C(=S)N1CCOCC1)c1ccccc1 | . | . | . | .
COc1ccc(-c2ccnc(SC)n2)cc1 | . | / | / | /
CCOC(=O)c1sc(=N)n(CC(=O)c2ccc(F)cc2)c1C | . | . | . | 1.0
CCc1cccc(NC(=O)C2COc3ccccc3O2)c1 (configuration not stated) | . | . | . | .
CC(C)(C)c1nn2cnnc2n(NC(=O)Nc2cccc(Cl)c2)c1=O | -3.5 | . | . | .
Cc1cccc(NC(=O)c2nc(S(C)(=O)=O)ncc2Cl)c1 | / | / | / | .
O=C1c2c(O)ccc(O)c2C(=O)c2c(NCCNCCO)ccc(NCCNCCO)c21 | . | . | . | -53
Cc1ccc(S(=O)(=O)N(C)c2ccccc2)cc1 | . | . | . | .
N#CC1(C#N)C2C=CC(C2)C1(C#N)C#N | -5.9 | . | . | .
NC(=O)NC1C(=O)c2ccccc2OC1c1ccccc1 (configuration not stated) | . | . | . | .
N=C1/C(=C2\NC(c3ccc(Br)cc3)=CS2)CC(=O)N1C1CC1 | . | . | 91 | .
O=C(O)c1ccccc1C(=O)N1CCN(Cc2ccccc2)CC1 | . | / | . | .
Cc1ccc(C)c(N2CCN(C(=O)Nc3cn(CC(C)C)c(=O)c4ccccc34)CC2)c1 | / | / | / | 77
O=C(Nc1ccc2nc(C3CC3)n(Cc3ccccc3)c(=O)c2c1)C1CC1 | . | 33 | . | .
CCc1ccc2c(c1)S(=O)(=O)C(C(F)(F)F)CO2 (configuration not stated) | . | . | / | 84
O=C(Nc1cccc(Cl)c1)C1CCN(c2ccc(C(F)(F)F)cn2)CC1 | . | . | . | .
O=C(COCc1cc(-c2ccc3c(c2)OCO3)on1)Nc1ccc(OC(F)(F)F)cc1 | -2.5 | . | . | .
Cc1cccc(Cl)c1-n1sc(=O)n(CC2CC2)c1=O | . | . | 72 | .
C=C1C(C(=O)N2CCN(c3ccccc3)CC2)C1C(=O)N1CCN(c2ccccc2)CC1 (configuration not stated) | . | . | . | .
CCNc1nc(Cl)nc(NCC)n1 | . | / | . | .
